The whole screen tested about 220,000 compounds, of which about 770 (0.35%) were called active. Another 15% or so got no clear call; they are omitted. The sample holds actives, similar compounds and a random draw of the others, so the mix is not that of the screen. No stated cut-off is given here; in the data, active means binding response below about 49% or above about 150%; inconclusive means no clear call, values can overlap the other calls; inactive means in between.
Biological target: Guanine nucleotide-binding protein G(o) subunit alpha (Homo sapiens) (UniProt P09471)
Assay: compounds changing RGS7 association with Galphao – biochemical, multiplexed bead flow cytometry, primary screen (AID 1439);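 further: fluorescent Galphao held in activated GDP-AlF4 state binding bead-coupled RGS7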
Conditions: at 10 µM, actives lie on both sides

Guanine nucleotide-binding protein G(o) subunit alpha (Homo sapiens), sequence (P09471 whole entry, looked up): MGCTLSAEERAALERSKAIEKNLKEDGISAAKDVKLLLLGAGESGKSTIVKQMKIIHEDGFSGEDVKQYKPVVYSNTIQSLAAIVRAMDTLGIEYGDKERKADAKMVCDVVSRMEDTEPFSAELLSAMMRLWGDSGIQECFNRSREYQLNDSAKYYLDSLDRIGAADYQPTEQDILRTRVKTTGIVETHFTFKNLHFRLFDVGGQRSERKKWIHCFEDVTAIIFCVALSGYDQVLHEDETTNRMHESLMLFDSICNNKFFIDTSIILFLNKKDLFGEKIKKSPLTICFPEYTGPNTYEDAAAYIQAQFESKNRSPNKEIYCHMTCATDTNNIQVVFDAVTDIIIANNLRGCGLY

| SMILES | binding response (% of control) |
| --- | --- |
| Cc1cc(NC(=O)COc2ccc(Cl)cc2Cl)n(CCC#N)n1 | 93.9% (inactive) |
| CCOc1ccc(S(=O)(=O)Nc2nccs2)cc1 | 101% (inactive) |
| Cc1cccc(N2CCN(Cc3c(C)n(C)n(-c4ccccc4)c3=O)CC2)c1C | 103% (inactive) |
| Cc1ccc(S(=O)(=O)NCCc2nnc3ccc(SCc4cccnc4)nn23)cc1 | 95.6% (inactive) |
| Cc1nc2ccccc2c(C)c1C(=O)c1ccc(F)cc1 | 97.5% (inactive) |
| CCC(=O)N1CCC(C(N)=O)(N2CCCCC2)CC1 | 161% (active) |
| Cc1ccc(S(=O)(=O)CC(=O)Nc2c(C)n(C)n(-c3ccccc3)c2=O)cc1 | 95.9% (inactive) |
| O=[N+]([O-])c1ccc(Sc2n[nH]c(-c3ccco3)n2)nc1 | 105% (inactive) |
| CCOC(=O)c1oc2c(CN3CCN(C)CC3)c(O)ccc2c(=O)c1-c1ccc(Br)cc1 | 318% (active) |
| CN(C)c1ccc(/C=N/NC(=O)C(O)c2ccc(Br)cc2)cc1 (stereo unspecified) | 101% (inactive) |
| COc1cc(OC)cc(C(=O)NCCSCc2ccco2)c1 | 98.2% (inactive) |
| O=C(CCc1ccccc1)Nc1ccc(NC(=O)C2CCCCC2)nc1 | 105% (inactive) |
| OCC1(CCc2ccccc2)CCN(Cc2ccc3nsnc3c2)CC1 | 96.7% (inactive) |
| CC1=CC=CN2C1=NC(=O)CC2(C)C(=O)N(CC(=O)NC1CCCC1)c1ccccc1C (stereo unspecified) | 104% (inactive) |
| Cc1c(NC(=S)NC(=O)CCc2ccccc2)c(=O)n(-c2ccccc2)n1C | 103% (inactive) |
| CN(CCc1ccccn1)C(=O)CCC1CCCN(Cc2ccccc2OC(F)F)C1 (stereo unspecified) | 102% (inactive) |

| SMILES | binding response (% of control) |
| --- | --- |
| CN1C(=O)/C(=C/c2ccc(C(=O)NC3CCCC3)cc2)Oc2ccccc21 | 98.8% (inactive) |
| COC(=O)c1cc2n(n1)CCCNC2=O | 106% (inactive) |
| Cc1cc(C)cc(N(CC(=O)Nc2c(C)n(C)n(-c3ccccc3)c2=O)S(C)(=O)=O)c1 | -21.3% [inhibitor] (active) |
| CN(C)CCn1c(=S)[nH]c2ccc(Cl)cc2c1=O | 97.9% (inactive) |
| O=C(CSc1nnc(-c2cccs2)n1Cc1ccccc1)N1CCc2ccccc2C1 | 102% (inactive) |
| CCN(CC)CCOc1ccc2c(c1)C(=NNC(=O)c1ccccn1)c1cc(OCCN(CC)CC)ccc1-2 | 216% (active) |
| CSc1ccc(CN2C(=O)NC3(CCCCCC3)C2=O)cc1 | 219% (active) |
| COCCN(CCOC)S(=O)(=O)c1ccc(/C(O)=C(\C#N)c2nc3ccccc3[nH]2)cc1 | 104% (inactive) |
| Fc1ccc(COc2cccc(-c3n[nH]c(=S)o3)c2)cc1 | 103% (inactive) |
| CC1=CC=CC2=N/C(=N\S(=O)(=O)c3ccc(F)cc3F)c3ccccc3CN12 | 101% (inactive) |
| Cc1c(CN2CCCC(C(=O)c3cccc(Cl)c3)C2)c(=O)n(-c2ccccc2)n1C (stereo unspecified) | 230% (active) |
| CCC(=O)OCCNc1nc(-c2ccccc2)nc2ccccc12 | 110% (inactive) |
| CC(C)C(O)C1CCN(Cc2nc(Cc3ccccc3Cl)no2)CC1 (stereo unspecified) | 101% (inactive) |
| COc1ccc2oc(=O)c(C(=O)N3CCCC3)cc2c1 | 101% (inactive) |
| O=C(CSc1nnc(-c2c[nH]c3ccccc23)o1)c1ccccc1 | 95.2% (inactive) |

Source: PubChem BioAssay AID1439 (NMMLSC, 2008)
